An excerpt weighted towards active compounds, which were near 2.2% of everything screened.
Statin myotox sup – protects C2C12 myotubes from simvastatin toxicity; ATP luminescence, 48 h; scaled: DMSO 0, geranylgeraniol control 100; rescue of ATP level, % at 7.49 µM; 330,000 compounds, 0.78% hits;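 active = mean ATP rescue above about 67%, or every replicate alone reaching that limit, limit read from the data, passing the limit was not always enough; inconclusive = no clear call, values can overlap the other calls; inactive = mean under the limit and some replicate under it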;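 also: myotubes were challenged with 10 µM simvastatin during compound exposure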
PGC1a acetyl inh – modulators of PGC1a acetylation. AID 651687. 350,000 compounds, 0.17% hits. U2OS PGC1a acetylation, AlphaScreen anti-acetyl-lysine; with virally co-expressed GCN5 acetyltransferase. inhibition, % at 15.6 µM;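 active = every replicate shows inhibition of at least 40%; inconclusive = mean inhibition at least 40% but some replicate below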;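 also: 0% = neutral control wells and 100% = positive control wells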
miR122 inh – miR-122 inhibition in Huh7 cells; activation (reporter increase), % at 12.5 µM; Huh7 miR-122 Renilla luciferase sensor, 48 h; neutral wells = 0, positive control = 100; 340,000 compounds, 0.3% hits; AID 602342;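 active = mean replicate activation score at least 90 and every replicate individually at or above 90; inconclusive = only one of the two criteria met; inactive = neither criterion met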;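 also: higher luciferase means less miR-122 activity so hits act as miR-122 inhibitors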
DENV2 CPE – inhibitors of DENV2 cytopathic effect; AID 651640; DENV2-infected cells, cytopathic effect rescue, plate reader; CPE inhibition, % at 9.99 µM; 350,000 compounds, 1.7% hits; in the data active = CPE inhibition above about 20%, passing the limit was not always enough; inconclusive = no clear call, values can overlap the other calls; tested in BHK-21 cells;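 also: 0% = median of neutral control wells and 100% = median of positive control wells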
PvdQ inh – P. aeruginosa PvdQ acylase inhibition; purified PvdQ acylase, fluorescence plate reader; inhibition, % at 10 µM; 340,000 compounds, 0.063% hits; AID 488965; in the data active = inhibition above about 30%, passing the limit was not always enough; inconclusive = no clear call, values can overlap the other calls;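 also: 0% = vehicle neutral wells and 100% = reference inhibitor wells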
Numbers without * were called inactive; u = inconclusive; x = no result given; ! = a repeat was not active; [ ] = dose if it differs, or a comment.

SMILES	Statin myotox sup	PGC1a acetyl inh	miR122 inh	DENV2 CPE	PvdQ inh
NC(=O)c1c(NC(=O)C2CCCO2)sc2c1CCC2 (stereo not given)	-21	10	0	x	-8
Cc1ccc(C(=O)N(c2ccccn2)C(C)c2ccco2)cc1C (stereo not given)	123*	3	56	x	-6
COc1ccccc1-c1ccc2c(c1)[C@H]1[C@H](CCN1S(=O)(=O)c1ccccc1F)[C@H](CO)N2	-18	-10	-11[16.7 µM]	23*	x
C[C@@H]1CN([C@@H](C)CO)S(=O)(=O)c2ccc(C#CC(C)(C)O)cc2O[C@@H]1CN(C)C(=O)CN(C)C	-6	9	-16[16.7 µM]	-11	x
C[C@H]1CN([C@@H](C)CO)C(=O)c2cc(C#CCN(C)C)cnc2O[C@@H]1CN(C)C(=O)c1ccc(F)cc1	-5	3	-5[16.7 µM]	-1	x
CC(C)(C)C1CCc2c(sc(NC(=O)C3CCCO3)c2C(N)=O)C1 (stereo not given)	96*	19	17	x	-11
COc1ccccc1S(=O)(=O)N[C@@H]1CC[C@@H](CCNC(=O)C2CCCC2)O[C@@H]1CO	-2	-6	1[16.7 µM]	20*	x
Cn1nnc2c(sc3nc(N4CCOCC4)c4c(c32)CCCC4)c1=O	118*	-12	-7	x	-4
C[C@@H]1CN([C@@H](C)CO)C(=O)Cc2cc(NS(=O)(=O)c3cn(C)cn3)ccc2O[C@@H]1CN(C)C(=O)Nc1ccc2c(c1)OCO2	-26	-3	3[16.7 µM]	28*	x
COc1ccc(S(=O)(=O)Nc2ccc3c(c2)C(=O)N([C@@H](C)CO)C[C@@H](C)[C@@H](CN(C)C(=O)Nc2ccc4c(c2)OCO4)O3)cc1	x	-3	-3[16.7 µM]	x	x
C[C@@H]1CN([C@@H](C)CO)C(=O)c2cc(NC(=O)CCCCCC(=O)Nc3ccccc3N)ccc2O[C@@H]1CN(C)C(=O)Nc1ccc2c(c1)OCO2	x	-6	x	30*	x
COc1ccc(S(=O)(=O)Nc2c(C)nn(C)c2C)cc1Br	11	-3	-2	31*	-10
COc1ccccc1/C=C/C=C1\Oc2c(ccc(O)c2CN(C)C)C1=O	26	-27	14	-7	-5
Cc1ccc2c(c1)-n1c(nc3ccc(C)cc3c1=O)C(Cc1ccc(O)cc1)NC2=O (stereo not given)	x	x	x	33*	x
CC1(C)CC(=O)C=C(c2cccc(OC(=O)c3ccc(Br)cc3)c2)C1=O	11	2	-7	-2	x
COc1ccc(NC(=O)N(C)C[C@@H]2Oc3ccc(NC(=O)CCCCCC(=O)Nc4ccccc4N)cc3CC(=O)N([C@@H](C)CO)C[C@H]2C)cc1	-56	8	22[16.7 µM]	6	x
C[C@@H]1CN([C@H](C)CO)C(=O)Cc2cc(NC(=O)Cn3cnnn3)ccc2O[C@H]1CN(C)C(=O)Nc1ccc(C(F)(F)F)cc1	15	-16	1[16.7 µM]	30*	x
OC[C@H]1[C@H](c2ccc(-c3ccc(F)cc3)cc2)[C@@H]2CN(Cc3ccncc3)CCCCN12	10	2	6[16.7 µM]	44*	x
CN(C)CCOc1ccc2c(c1)C(=O)C(=Cc1ncc([N+](=O)[O-])n1C)C2	3	93*	-22	11	x
N#Cc1cccc(-n2nnnc2-c2ccc3c(c2)OCO3)c1	x	3	-5	x	-1
CCCNC(=O)N(C)C[C@@H]1Oc2cc(C3=CCCC3)ccc2S(=O)(=O)N([C@@H](C)CO)C[C@H]1C	13	-18	x	1	x
CC(=O)c1ccc(-n2c(-c3cc(-c4ccco4)[nH]n3)n[nH]c2=S)cc1	84*	2	-9	x	-4
CCc1cccc(OCCN2CCCC2)c1	-7	-5	-2	50*	-5
CCCCN1C[C@H](Cc2ccccc2)[C@@H](CC(=O)NCc2ccc(OC)cc2)C1=O	3	-2	6	48*	7
COc1ccc(S(=O)(=O)N(C)C[C@@H]2Oc3ccc(NS(=O)(=O)c4ccc(Cl)cc4)cc3CC(=O)N([C@H](C)CO)C[C@@H]2C)cc1	21	1	1[16.7 µM]	-11	x
SMILES	Statin myotox sup	PGC1a acetyl inh	miR122 inh	DENV2 CPE	PvdQ inh
COc1ccc(S(=O)(=O)N[C@H]2CC[C@H](CC(=O)NCc3ccccc3F)O[C@@H]2CO)cc1	2	9	x	3	x
COc1ccc(CN2[C@@H]3CN(C(=O)c4ccccc4)c4ccccc4[C@@H]3[C@@H]2CO)cc1	14	9	20[16.7 µM]	0	x
c1cc(-c2ccc(C3[C@H]4CNC[C@@H]3N4CC3CCCCC3)cc2)ccn1 (stereo not given in full)	x	-3	x	46*!	x
CCCc1nc2sc3c(=O)[nH]cnc3c2c2c1CCCC2	x	x	x	7	x
Cc1cc(=O)oc2cc(OC(C)C(=O)NC3CCCC3)ccc12 (stereo not given)	1	9	-5	0	6
N#C[C@H]1[C@@H](c2ccccc2C2=CCCCC2)[C@@H](CO)N1C(=O)NC1CCCC1	x	1	x	22*	x
COC(=O)c1ccc(NC(=O)C2CC3CCC2C3)cc1 (stereo not given)	-17	-13	2	47*	-2
CCCNC(=O)C[C@@H]1CC[C@@H]2[C@H](COc3ccc(NC(=O)NCCC)cc3C(=O)N2C)O1	x	1	x	3	x
COc1ccc(C(=O)N2C[C@H]3[C@@H](c4ccccc42)[C@@H](CO)N3Cc2ccccc2Cl)cc1	13	-8	5[16.7 µM]	u	x
C[C@@H]1CN([C@@H](C)CO)C(=O)c2cc(NC(=O)NC3CCCCC3)ccc2O[C@H]1CN(C)C(=O)Nc1ccc2c(c1)OCO2	13	7	-15[16.7 µM]	-1	x
C[C@@H]1CN([C@H](C)CO)C(=O)c2cc(NC(=O)Nc3cccc4ccccc34)ccc2O[C@H]1CN(C)S(=O)(=O)c1ccc(Cl)cc1	42	10	-19[16.7 µM]	19	x
CCCNC(=O)N1CC2(CN(C)C2)c2c(n(C)c3cc(OC)ccc23)[C@H]1CO	x	4	x	-5	x
COc1ccc([C@H]2CC(=O)C=C(c3ccc(F)nc3)C2)cc1OC	90*	43	-1	15	-11
COc1cccc(C(=O)C(C#N)=C(SC)SC)c1	x	10	x	34*	-16
Cc1ccc(S(=O)(=O)Nc2cccc3c2O[C@H](CN(C)S(=O)(=O)c2cn(C)cn2)[C@@H](C)CN([C@@H](C)CO)C3=O)cc1	9	-1	1[16.7 µM]	-3	x
O=C(C[C@@H]1C=C[C@@H](NC(=O)Nc2ccc(C(F)(F)F)cc2)[C@@H](CO)O1)NCCN1CCCC1	13	14	x	-7	x
O=C(NCc1ccccn1)C1CCN(S(=O)(=O)c2ccccc2F)CC1	2	3	-4	4	-10
COCC(=O)N1C[C@H](C)[C@@H](OC)CN(C)C(=O)c2ccc(NC(=O)c3cc(C)on3)cc2OC[C@@H]1C	x	9	x	3	x
Cc1noc2ncnc(Sc3ccc(Cl)cc3)c12	134*	-4	4	x	-7
CNC(=O)C[C@@H]1CC[C@H]2[C@H](COc3ccc(NC(=O)Nc4ccc(F)c(F)c4)cc3C(=O)N2C)O1	-30	28	-25[16.7 µM]	0	x
Cc1ccc(C)c(NC(=O)C2CC=CCC2C(=O)O)c1 (stereo not given)	-4	2	-3	x	-10
